Marburg entry inh: Marburg virus entry inhibition; Potency, µM (highest dose often 37.8 µM), hits mostly inhibitors; Marburg virus pseudotyped entry inhibition, cell reporter; 300,000 tested, 1.8% active; AID 540276; calls by dose curve; tested in HEK293 cells
Vaccinia Venus: inhibitors of vaccinia virus (Venus reporter); Vaccinia virus Venus reporter expression, fluorescence; 330,000 tested, 0.46% active; AID 720580; Potency, µM (series often up to 36.5 µM), actives largely listed as inhibitors; calls by dose curve; tested in A549 cells; further: nearly all actives have a fitted effect of over 30% in size
FMDV antiviral: antivirals against foot and mouth disease virus. FMDV antiviral cell-based qHTS. Potency, µM (doses to about 57.9 µM), usual class: inhibitors. 410,000 tested, 1.2% active. AID 1159524; calls by dose curve; tested in HEK293T cells; further: read-out not given here; nearly all actives have a fitted effect of over 45% in size
HCMV antiviral: human cytomegalovirus inhibition; HFF cells, HCMV-luciferase reporter, 72 h; hits give low values; activity change, negative = inhibition, % at 57.5 µM; 410,000 tested, 4.5% active; in the data active means activity change below about -60%; inconclusive means no clear call, values can overlap the other calls; inactive means above about -39%
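Inhibition of viral replication was scored as loss of reporter luminescence in HFFs infected with HCMV-luciferase (MOI 1 PFU/cell) for 72 h; compounds tested at 2 doses, normalized to buffer and Salinomycin controls.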
Vaccinia mCherry: inhibitors of vaccinia virus infection (mCherry reporter signal) | Potency, µM (series often up to 36.5 µM), usual class: inhibitors | 310,000 tested, 0.63% active | Vaccinia virus mCherry reporter infection, fluorescence | AID 720579; calls by dose curve; tested in A549 cells; further: nearly all actives have a fitted effect of over 35% in size
LASV entry inh: blocks Lassa virus binding to or entry into cells | Potency, µM (series often up to 37.9 µM), hits mostly inhibitors | AID 540256 | 300,000 tested, 1.2% active | Lassa virus pseudotype entry inhibition, cell reporter; calls by dose curve; tested in HEK293 cells; further: nearly all actives have a fitted effect of over 50% in size
Numbers stand for hits; – = inactive; ? = inconclusive; · = no result given; ! = not active in a repeat; [ ] = dose if it differs, or a comment. Compounds with a hit are over-represented: about 6.5% of the library has one in this group of screens.

SMILES	Marburg entry inh	Vaccinia Venus	FMDV antiviral	HCMV antiviral	Vaccinia mCherry	LASV entry inh
O=[N+]([O-])c1ccc(Cl)c(/C=N/n2c(-c3ccncc3)n[nH]c2=S)c1	–	–[7.34 µM]	–	-67	–[7.34 µM]	–
CCOc1cccc(C(=O)Nc2cccc(NC(=O)c3ccco3)c2)c1	?	–	–	-62	–	–
COc1ccc(C(=O)N/C(=C\c2ccccc2)C(=O)N2CCOCC2)cc1	–	–	–	–	–	–
Oc1ccc(-c2cnc(-c3ccc(O)cc3)nc2)cc1	1.1µM	–	?	–	–	3.2µM
CCSc1nc2n(n1)C(c1ccc(Cl)cc1Cl)C(C(=O)Nc1ccccc1C)=C(C)N2 (configuration not stated)	·	?	–	-91	?	–
Oc1ccc([C@@H]2CNCc3sccc32)cc1O	–	·	·	·	·	·
c1ccc(CNc2nc3ccccc3c3nc(-c4ccccc4)nn23)cc1	–	–	–	–	–	·
COc1ccc(-n2cc(-c3ccc4c(c3)OCO4)n(CC(=O)Nc3cccc(C)c3C)c2=O)c(OC)c1	?	–	?	-86	–	?
Cc1ccc(S(=O)(=O)NC(=O)C2(C)CCN2C(=O)Cc2ccc(-c3ccccc3)cc2)cc1 (configuration not stated)	·	–	–	–	–	·
O=C(Nc1ccc(O)cc1)c1ccccc1OCc1ccccc1	·	·	–	-77.2	·	·
COc1cc(OC)cc(-c2nnc(NC(=O)CCS(=O)(=O)c3ccc(C)cc3)o2)c1	–	?	–	–	7.9µM	?
Clc1ccc2c(NNc3ccccc3Cl)ccnc2c1	–	·	–	–	·	–
CCCCc1nc2ccccc2c(NC(=O)CNC(C)(C)C)c1CCC	–	–	–	–	–	–
CCCC(=O)NC(c1ccccc1)c1ccc2cccnc2c1O (configuration not stated)	?	?	–	-102	?	?
CCOc1ccc(C(C(=O)NCC2CCCO2)N(C(=O)c2snc(C(N)=O)c2N)c2cccc(F)c2)cc1 (configuration not stated)	?	–	–	–	–	?
COc1cc(OC)c(NC(=O)c2cc(C)nc3c2c(C)nn3-c2ccc(C)cc2)cc1Cl	·	–	–	–	–	?
O=C(C1=C(O)C(=O)N(c2ncccn2)[C@@H]1c1cccc(Cl)c1)c1ccco1	–	·	·	·	·	·
O=C(Cc1ccc(OCc2ccccn2)cc1)NO	·	–	·	·	–	·
COc1cc(C(=O)NC(c2ccc(Cl)cc2)c2cc(Cl)c3cccnc3c2O)cc(OC)c1OC (configuration not stated)	·	?	–	–	16µM	?
Cc1nnc2n1N=CC=C(C(C)(C)C)S2	–	·	–	–	·	–
C=CCOc1ccccc1CN(C(=O)CCl)c1ccc2c(c1)OCO2	?	–	?	-99.0	–	–
COC(=O)[C@H](CC(C)C)N(Cc1ccccc1)S(=O)(=O)N(Cc1ccccc1)[C@@H](CC(C)C)C(=O)OC	·	–	?	-69	–	·
COc1cc(OC)cc(-c2cc3nc(C)c(CCC(=O)NCc4ccccc4)c(C)n3n2)c1	11.2µM	–	5.62µM	-68.6	?	8.91µM
Cc1[nH]n2c(=O)cc(-c3ccccc3Cl)nc2c1-c1ccccc1	–	–	–	-94	?	?
O=C(NCC1CCC2(CCN(Cc3cc4ccccc4o3)CC2)O1)c1ccccc1 (configuration not stated)	·	–	–	·	–	·
SMILES	Marburg entry inh	Vaccinia Venus	FMDV antiviral	HCMV antiviral	Vaccinia mCherry	LASV entry inh
CC(=O)C(Sc1ccc2nnc(-c3ccc(C)cc3)n2n1)C(C)=O	·	–	–	–	?	·
COC(=O)C1C=CC(OC2OC(COC(C)=O)C(OC(C)=O)C(OC(C)=O)C2OC(C)=O)n2c(=O)n(-c3ccccc3)c(=O)n21 (configuration not stated)	?	?	25µM	-98	10µM	?
COc1ccc(Cl)cc1C(=O)Nc1ccc(NC(C)=O)cc1	–	–	–	·	–	–
COc1ccc(N(C)S(=O)(=O)c2cccc(C(=O)N3CCN(Cc4ccc5c(c4)OCO5)CC3)c2)cc1	?	–	?	–	–	?
O=c1[nH]c(=O)n(C2CC(O)C(CO)O2)cc1C(F)(F)F (configuration not stated)	·	–	–	·	2µM	·
CN(C)c1ccc(-c2nc(NCCc3cnc[nH]3)c3ccccc3n2)cc1	·	·	–	·	·	·
Cc1ccc2[nH]c(=O)c(CN(CCO)Cc3nnnn3Cc3ccccc3)cc2c1	·	–	·	·	–	·
CC(C)NS(=O)(=O)c1ccc(OCC(=O)N2CCCC2)cc1	–	–	·	–	–	–
CC(=O)N[C@@H](C)C(=O)NCC1Cc2cc(C)cc(-c3cnccn3)c2O1 (some centres not stated)	·	–	–	·	–	·
C[C@@H]1CC2=CCCC2[C@]2(O1)C(=O)N(Cc1ccc(F)cc1)c1cccc(Br)c12 (some centres not stated)	–	·	·	·	·	·
CCOc1ccccc1NC(=O)CN(c1ccc(C)cc1)S(=O)(=O)c1c(C)noc1C	?	?	?	–	–	?
CCOC(=O)c1cc(-c2ccc(C)cc2)n(CCC(=O)N2CCN(c3ccccn3)CC2)c1C	20.6µM	?	?	–	?	15.8µM
Cc1c(Br)c([N+](=O)[O-])nn1CCCC(=O)N1CCN(c2ccccc2)CC1	12.6µM	–	–	–	–	–
COc1cccc([C@@H]2Oc3ccc(Br)cc3C(=O)[C@@H]2OC(=O)N[C@H](C)C2CCCCC2)c1	–	·	·	·	·	·
NC(=S)N=Nc1c(O)n(CCCl)c2ccccc12	–	1µM	–	–	?	–
Fc1ccc(Nc2nc3nonc3nc2Nc2cccc(C(F)(F)F)c2)cc1	2.2µM	?	?	-101	?	?
O=C(Oc1ccc(N(C(=O)c2ccncc2)S(=O)(=O)c2ccc(F)cc2)cc1)c1ccncc1	–	–	–	–	–	–
C/C(=N/Nc1nc(C)cc(C)n1)c1ccc(Br)cc1	?	–	–	?	–	–
CCn1c(SCC(=O)Nc2nc(-c3ccccc3)cs2)nnc1-c1ccccc1O	?	?	35µM	–	·	?
CCOC(=O)c1cnc(-c2ccccc2)nc1Oc1ccc(Cl)c(Cl)c1	–	–	–	–	·	–
Cc1ccccc1NC(=O)c1sc2nc(-c3ccncc3)ccc2c1N	?	–	–	?	–	–
O=C(NNC(=S)NC(=O)c1ccc(Br)cc1)c1cccc([N+](=O)[O-])c1	·	·	–	-105	·	·
CC(=O)c1c(C)[nH]c(C(=O)CSc2nc3ccccc3n2C)c1C	?	–	–	-78	–	?
CC(=O)c1cccc(NC(=O)CCCN2C(=O)COc3ccc(C)cc32)c1	–	–	–	–	–	–
CCN(CC)C(=O)CSc1nc2cc3c(cc2c(=O)n1CCCCCC(=O)NCCc1ccc(OC)c(OC)c1)OCO3	·	–	–	-82.5	–	–
C/C(=N\Nc1nc2ccccc2[nH]1)c1ccc(N2CCOCC2)cc1	?	–	–	–	–	10µM
CCO[C@@H]1OC(C(=O)Nc2ccccc2)=C[C@H](c2ccccc2)[C@H]1CCCO	·	–	–	-61	–	·
COCCn1c(C)cc(C(=O)CSc2nc(C)nc3sc4c(c23)CCC4)c1C	3.7µM	·	–	-80	·	10µM

Screening data as filed in PubChem.
